# ChEMBL document CHEMBL3988442, “University of Dundee, Small-Polar-MMV Screening Library” (2021)
# In all, about 48,000 compounds went through this assay and about 13,000 (27%) showed an effect of 50% or more. Some of the results follow.
# Tested on: Wolbachia pipientis
# Test: Anti-Wolbachia Cell-Based Screen
# Format: functional
# Set-up: scale not given: in the data most compounds retested in dose-response had high values
# Conditions: 5 µM
row,Structure (SMILES),Percent Effect [%]
1,CN(C)S(=O)(=O)NCc1cccnc1Oc1ccccc1F,-2.54
2,O=C(NCCn1ccnc1)c1cccc(F)c1,6.195
3,NC(=O)CSc1ccccc1NCc1nc(Cc2ccccc2)no1,-16.37
4,COc1c(F)cccc1C(=O)NC(C)c1cnn(C)c1 (configuration not stated),2.584
5,Cc1ccccc1N1CCN(C(=O)c2ncc(F)cc2F)C(C)C1 (configuration not stated),9.425
6,O=C(c1ccc2nncn2c1)N1CCCC1c1noc(C2CC2)n1 (configuration not stated),-1.94
7,Cc1cc(CN(C)C(=O)C(c2ccccc2C)N(C)C)on1 (configuration not stated),-6.719
8,CN(C(=O)c1ccccc1Cl)C1CCN(c2ccccn2)CC1,11.04
9,Cc1cc(C(=O)N2CCC(c3nccn3CCCN(C)C)CC2)no1,1.64
10,O=C(c1ccc(O)c(Cl)c1)N1CCC(c2n[nH]c(C3CC3)n2)CC1,7.915
11,CCOCCn1c(=O)n(CCC=C(C)C)c2cc(C(=O)O)cnc21,-10.97
12,O=C1CO[C@H]2CN(C3CCOCC3)C[C@H]2N1Cc1ccc(F)cc1,15.12
13,CCCN1Cc2ccccc2NC(=O)C12CCNC2 (configuration not stated),105.5
14,CN(C)c1ncnc2c1CCN(S(=O)(=O)c1ccccc1C(F)(F)F)C2,15.95
15,c1coc(-c2[nH]c3ncccc3c2CN2CCCOCC2)c1,122.9
16,O=C1CCC2(CCCN(C(=O)c3ccoc3)C2)CN1CCc1c[nH]cn1 (configuration not stated),2.528
17,Cc1nc(CNC2CCc3nc(C(C)C)nn3C2)oc1C (configuration not stated),22.08
18,Cc1nc(O)cc(CN2CCC=C(CN(C)C(=O)c3ccco3)C2)n1,2.928
19,O=C(c1ccoc1)N1CCC2(C1)CN(c1nccs1)C2,-3.02
20,O=C(Nc1cc(F)ccc1OCC1CCCO1)N1CCCC1 (configuration not stated),75.82
21,O=C(NC1CCCC1)c1nc2c(o1)CN(CCO)C2,4.983
22,Cn1cccc1C1CCCN1C(=O)NCCCn1cccn1 (configuration not stated),-1.835
23,CCc1c(C)nc2cc(C3CCN(Cc4cccc(F)c4)C3)nn2c1O (configuration not stated),98.22

row,Structure (SMILES),Percent Effect [%]
1,CC(C)CCc1noc(CN2CCCC(CNS(N)(=O)=O)C2)n1 (configuration not stated),-3.11
2,CC1CCc2nc(O)c(C(=O)NCc3ccccn3)cc2C1 (configuration not stated),0.7211
3,Cc1[nH]ncc1CCCNC(=O)N1CCC(CC(N)=O)CC1,-1.64
4,CNS(=O)(=O)c1cc(C(=O)N(C)Cc2sccc2C)c(C)o1,-10.4
5,Cc1ccccc1CN1C[C@@H]2COC[C@]2(CNC(=O)C2CCC2)C1.O=C(O)C(F)(F)F,116.7
6,Cc1c(I)cccc1C(=O)NCC1(CO)CC1,-20.46
7,Cc1noc(CCCNS(=O)(=O)N2CCCC2c2ccco2)n1 (configuration not stated),-11.05
8,Cc1nc(C2CCCN2C(=O)CCCOc2cccc(F)c2)no1 (configuration not stated),-14
9,Cc1nonc1NC(=O)CCn1cc(Br)ccc1=O,-2.489
10,Cc1ccc(NC(=O)NC(C)C(=O)N2CCS(=O)(=O)CC2)cc1 (configuration not stated),-2.937
11,CCOCc1ncn2c1CN(S(=O)(=O)c1cccc(C)c1)CC2,-2.947
12,CCN1N=C(C(=O)N2CCCC(c3nc(C)c(C)s3)C2)CCC1=O (configuration not stated),92.25
13,Cc1ncc2c(n1)CN(CC(=O)Nc1c(C)nn(C)c1C)CC2,114.4
14,O=c1cc(CN2CCCC2)nc2n1CCCN(Cc1ccco1)C2,15.57
15,Cc1[nH]ccc1C(=O)N(C)C1CC(=O)N(Cc2ccccc2)C1=O (configuration not stated),-3.858
16,Cc1ccccc1-c1cncc(C2CCN(C)CC2)n1,-14.26
17,Cc1nn(C)c(C)c1C1CCCN1Cc1nc2ccccc2n1C (configuration not stated),136.2
18,CC(C)=CCC1(CO)CCCN(S(=O)(=O)N2CCCC2)C1 (configuration not stated),-19.27
19,CCn1cnnc1C1CCN(C(=O)c2ccc3c(c2)nnn3C)CC1,122.3
20,O=C(Cc1ccc2c(c1)CCC2)N1CCCC1Cn1cccn1 (configuration not stated),137.3
21,CC(C)CN1CC(c2nc(-c3cccc(F)c3)c[nH]2)CC1=O (configuration not stated),-7.334
22,O=C1Nc2ccccc2CN(C/C=C/c2ccccc2)C12CCNC2 (configuration not stated),116.1
23,O=C(Cc1ccc2c(c1)CCC2)NC1CCN(Cc2ccccc2)CC1,7.244

row,Structure (SMILES),Percent Effect [%]
1,CCn1nc(C(C)C)cc1C(=O)N1CCOc2ccc(OC)cc21,10.42
2,Cc1cc(Cn2cncc(Br)c2=O)on1,0.4664
3,COc1ccc(CN2C[C@@H]3OCC(=O)N(Cc4nccn4C)[C@@H]3C2)cc1,-2.723
4,O=C(O)C(F)(F)F.O=S(=O)(NC1CCC12CCN(CC1CC1)CC2)c1ccccc1 (configuration not stated),2.266
5,Cc1cnc(N2C[C@H]3C[C@H](C(=O)N4CCN(C)CC4)N(C)[C@H]3C2)nc1.O=C(O)C(F)(F)F.O=C(O)C(F)(F)F.O=C(O)C(F)(F)F,1.417
6,Cc1noc(C)c1CCCNC(=O)Nc1ccc2c(c1)COC2,12.5
7,CN1CC=C(CCN(C)C(=O)CCc2ccccc2)CC1,90.24
8,CCc1nsc(N2CCN(C(=O)COc3ccccc3)CC2)n1,-3.89
9,Cc1ccc(-c2cn[nH]c2C2CCCN(c3nccc(N)n3)C2)cc1 (configuration not stated),6.644
10,O=S1(=O)NCC2(CCCN(Cc3ccccn3)C2)Oc2ncccc21 (configuration not stated),140.3
11,Cc1cc(N2CCc3c(ncn3C3CC3)C2)nc(N)n1,13.11
12,COCC(=O)N1CC[C@@H]2CN(Cc3cccnc3)S(=O)(=O)[C@@H]2CC1,104.6
13,COc1ncc(CN2C[C@@H]3CC[C@@](O)(c4ccc(C)cn4)[C@@H]3C2)cn1.O=C(O)CC(O)(CC(=O)O)C(=O)O,114.7
14,OC(CN1CCN(Cc2nnc(C3CC3)o2)CC1)c1ccccc1 (configuration not stated),-2.421
15,CC(C)N1CCCC(C(=O)N2CCc3c(nc(CC4CC4)[nH]c3=O)C2)C1 (configuration not stated),6.947
16,COc1ccc(CN2CCC[C@@H]3CN(C(=O)c4ccco4)C[C@@H]32)cc1.O=C(O)C(F)(F)F,6.144
17,O=C(C1CCOc2ccccc21)N1CCOc2ccc(F)cc21 (configuration not stated),2.761
18,COC(=O)N1CCCC(C(=O)N(C)C)C1 (configuration not stated),5.213
19,COc1cc(CNC(C)c2nnc3n2CCC3)cc(OC)c1 (configuration not stated),10.34
20,O=C1C(NS(=O)(=O)c2cc(F)cc(F)c2)CCN1Cc1ccccc1 (configuration not stated),-1.299
21,Cc1ncsc1CCN(C)C(=O)CN1CC2(CCNCC2)OC1=O,-5.863
22,CSCc1cccc(C(=O)N2CCN(CC(C)O)CC2)c1 (configuration not stated),-7.975
23,COCc1c(Cl)cccc1NC(=O)NCc1cccc(N(C)C)n1,23.29

row,Structure (SMILES),Percent Effect [%]
1,Cc1cccc(NC2CCN(C(=O)Nc3cccc4[nH]ccc34)CC2)n1,-4.499
2,CCc1nnc(C2Cc3ccccc3CN2Cc2cc(C)on2)o1 (configuration not stated),6.832
3,Cc1cc(C)n(CC(C)CNC(=O)CCc2ccco2)n1 (configuration not stated),10.87
4,CCc1cnc(CNC(=O)NCCc2ccc(O)cc2)s1,101.6
5,Cc1noc(C2CN(Cc3ccc4c(c3)CCO4)C2)n1.O=C(O)C(=O)O,22.63
6,CN1Cc2ccccc2CC2(CCN(CCO)CC2)C1=O.O=C(O)C(F)(F)F,115.9
7,CN(Cc1ccc(Br)o1)C(=O)Nc1cccnc1,14.31
8,COCC(O)CN(C)c1ccnc2cc(Br)ccc12 (configuration not stated),92.3
9,O=C(NCCC1=CCCCC1)c1cc(-c2ccc(O)cc2)n[nH]1,12.27
10,CNC(=O)c1noc(Cn2ncc3ccccc3c2=O)n1,-3.773
11,CN(CC1CCOCC1)C(=O)NCCCN1CCCCC1,-10.18
12,CC(=O)N1CCC(N2C[C@@H](F)[C@@H](OCc3nc4ncccc4[nH]3)C2)CC1,-11.9
13,COc1ccc(CN2CCC3(CC2)CC(CC(=O)NC(C)C)CO3)cc1.O=C(O)C(F)(F)F (configuration not stated),102.4
14,Cc1cccc(CN2CCC(N(C)Cc3nnc(C4CC4)n3C)C2)c1 (configuration not stated),125.1
15,Cc1noc([C@@H]2CCCN2C(=O)C2CCN(C(=O)C3CCC3)CC2)n1,-13.41
16,Cc1ccc2nc(CN3CCCCC3C(=O)N3CCOCC3)cn2c1 (configuration not stated),89.82
17,COc1ccc(OCCN(C)S(=O)(=O)N2CCOCC2)cc1,-3.974
18,Cc1csc(NC(=O)NCCCN2CCC(C(N)=O)CC2)n1,96.37
19,CCc1nnc2n1CCN(C(=O)c1ccc3nc(C)c(C)nc3c1)C2,6.266
20,Cc1ccnc(OC[C@]23COC[C@H]2CN(C(=O)c2ccnn2C)C3)n1,78.09
21,CN(C)C(C(=O)N1CCC(C#N)CC1)c1ccccc1F (configuration not stated),-0.3171
22,CC(C)N1CCC2(CCCN(c3nccc(C(F)(F)F)n3)C2)CC1.O=C(O)C(F)(F)F,-13.26
23,CC1=Nc2c(c(=O)[nH]n2C(C)C)C(c2cccs2)S1 (configuration not stated),-8.42

row,Structure (SMILES),Percent Effect [%]
1,O=C1CN(Cc2cn(CC3CCN(C4CCSCC4)CC3)nn2)CCN1,-10.54
2,Cc1ccc(CC(=O)N2CCC(Nc3ccc(C)nn3)CC2)cn1,105.9
3,O=C(c1cc[nH]n1)N1CCc2ncnc(N3CCSCC3)c2CC1,19.12
4,COc1cc(C)nc(N2CCN(C(=O)CCc3ccco3)CC2)n1,12.06
5,CNC(=O)CS(=O)(=O)C1CCN(S(=O)(=O)c2cccc(C(C)=O)c2)CC1,-4.98
6,O=C(NC1CCS(=O)(=O)C1)c1ccc(SCc2cscn2)cc1 (configuration not stated),-5.861
7,Cc1ccc(S(=O)(=O)Nc2c(C)nc(N3CCCC3)nc2C)cc1,15.76
8,CN1CC2(CCN(C(=O)c3[nH]cnc3-c3ccccc3)C2)OC1=O (configuration not stated),-16.32
9,Cc1ccc(NC(=O)c2ccc(=O)n(CC(=O)NC3CCCC3)n2)cc1,106.4
10,O=C(CCc1ccc(Br)cc1)NCCc1nnc[nH]1,7.079
11,CN1CC(=O)N(c2cccnc2)CC12CCN(C(=O)C1CCCCC1)C2.O=C(O)C(F)(F)F.O=C(O)C(F)(F)F (configuration not stated),-22.33
12,c1cc(CNc2ccc(-c3nc(C4CC4)no3)cn2)no1,-4.81
13,Cc1ccsc1[C@@H]1CCN(C(=O)CCCn2cncn2)C[C@H]1O,10.3
14,CN(CCCNC(=O)c1ccc(C#N)cc1)CC(F)(F)F,-0.8138
15,COc1cccc2c1OCC(CNC(=O)CN(C)C1CCCC1)C2 (configuration not stated),-4.207
16,CN(C)C(=O)N1CC[C@@H](O)[C@@H]1Cc1ccccc1,109.4
17,CC(c1ccccn1)N(C)C(=O)NCCn1c(=O)oc2ccccc21 (configuration not stated),-13.01
18,O=C(C1CC=CC1)N1CCc2c(COCc3ccncc3)cncc2C1.O=C(O)C(F)(F)F.O=C(O)C(F)(F)F,-4.118
19,O=C(O)C(F)(F)F.O=C1CCCN1Cc1ncn2c1CN(C(=O)N1CCCC1)CCC2,106.2
20,CCC(C)NC(=O)c1coc(COc2cccc(F)c2)n1 (configuration not stated),-23.89
